PABP1 MLLE inh – inhibitors of PABP1 MLLE–PAM2 peptide binding, primary screen, biochemical, fluorescence polarization, FITC-PAM2, GST-MLLE; Polyadenylate-binding protein 1 (Homo sapiens), P11940; inhibition, % at 20 µM; 0.36% of 360,000 active; AID 588489, 2011; in the data active = inhibition above about 35%, passing the limit was not always enough;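 note: plate controls were DMSO wells with GST-MLLE for no effect and wells lacking GST-MLLE protein for full effect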
GRK2 inh – compounds blocking aptamer binding on GRK2 – biochemical, human GRK2, bead flow cytometry, HTS, primary screen | FAM-aptamer displacement from GRK2 | 0.59% of 330,000 active | AID 488847, 2010 | Beta-adrenergic receptor kinase 1 (Homo sapiens), P25098 | inhibition of aptamer binding, % at 10 µM;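 active = inhibition of aptamer binding above 40%, roughly 3 SD of noise, on plates passing a quality check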;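 note: median bead fluorescence of bound FAM aptamer so fluorescent compounds give negative values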
eIF4H inh – human eIF4H binding inhibitors, primary screen, translation initiation inhibitor project, biochemical, uHTS, fluorescence polarization; inhibition, % at 35 µM; Eukaryotic translation initiation factor 4H (Homo sapiens), Q15056; eIF4H fluorescence polarization binding assay; 0.94% of 290,000 active;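 note: calls also rest on retests at 20 µM and on dose response follow-up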
PABP FP inh – PABP poly(A) RNA binding inhibitors, primary screen, biochemical, fluorescence polarization, uHTS; inhibition, % at 35 µM; 1% of 290,000 active;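 note: calls also rest on retests at 20 µM and on dose response follow-up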
PERK inhibitor – block of dimerizer-induced PERK translation repression, primary screen, PERK inhibitor project, CHO PERK-DD cells, SEAP luminescence, HTS; CHO PERK-DD fusion, SEAP luminescence translation reporter; inhibition, % at 5.6 µM; 0.17% of 220,000 active; AID 1416, 2008;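 active = inhibition above the mean inhibition of all tested compounds plus 3 SD, set separately per screening campaign, cut at about 2.9% in these data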;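 note: PERK kinase domain activated by AP20187 dimerizer at 100 nM; 0% = DMSO with dimerizer and 100% = rapamycin at 8.4 µM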
The depositor's hits bear a star; ? = inconclusive; · = not tested or not shown. An excerpt weighted towards active compounds, which were near 1.9% of everything screened. Unless noted, the rule behind the calls is not given here.

SMILES | PABP1 MLLE inh | GRK2 inh | eIF4H inh | PABP FP inh | PERK inhibitor
CC(=O)N1c2ccccc2C(C)(c2ccccc2)CC1(C)C (stereo not given) | 9 | 3 | -9 | 0 | -1
c1ccc(Cc2nnc3sc(-c4ccncc4)nn23)cc1 | 42* | 1 | -1 | 0 | 1
CC1CC(C)CN(CC(=O)Nc2cc(S(=O)(=O)N3CCOCC3)ccc2N2CCCC2)C1 (stereo not given) | 2 | 0 | · | · | ·
COC(=O)C(C)(C(=O)OC)c1ccccc1[N+](=O)[O-] | 0 | 2 | ? | 67* | 0
COc1ccc(Cl)c2sc(N(CCN(C)C)C(=O)C3=COCCO3)nc12 | 15 | · | · | · | ·
O=C(COC(=O)CCc1c[nH]c(=O)[nH]1)Nc1ccccc1 | 53* | 0 | 26 | 15 | 2
Clc1cccc(Cc2c(C3CCCCC3)nc3ccc(Cl)cn23)c1 | -5 | · | · | · | ·
CCC(Sc1nc2ncccc2[nH]1)C(=O)NCCc1ccccc1 (stereo not given) | -22 | 1 | -9 | 6 | ·
CCOC(=O)COc1nc(-c2ccc(C)cc2)cc(-c2ccco2)c1C#N | -6 | 0 | -1 | -9 | 0
O=S(=O)(NCCCCNS(=O)(=O)c1ccc(F)cc1)c1ccc(F)cc1 | 13 | 2 | · | · | ·
O=C1C2C3C=CC(C2C(=O)N1C1CCCCC1)C1C2C(=O)N(C4CCCCC4)C(=O)C2C31 (stereo not given) | -1 | 1 | -6 | 2 | 0
Cc1ccc(/C=C/C(=O)c2ccc(C)cc2)cc1 | 13 | 0 | 3 | -2 | -1
Cc1ccccc1NC(=O)CN1C(=O)S/C(=C\c2ccc(-c3cc(C(=O)O)ccc3C)o2)C1=O | -10 | · | ? | ? | 2
CCN(CC)CCN1C(=O)c2cccc3cc(N)cc(c23)C1=O | 105 | 0 | 91* | 115* | 1
CC(=O)Nc1cc(NC(C)=O)cc(C(=O)N2CCCC3CCCCC32)c1 (stereo not given) | -28 | 34 | 79* | 53* | ·
Cc1ccccc1Nc1c(-c2ccccn2)nc2ccccn12 | -4 | 0 | 11 | -9 | 0
COc1ccc(N2CCN(C3CCCN(C(=O)CN4CCCC4=O)C3)CC2)cc1 (stereo not given) | -7 | 11 | -4 | 2 | ·
N/C(=N\N=C\c1ccc([N+](=O)[O-])cc1)c1nonc1N | 15 | 1 | -16 | -1 | 3.4*
CCOC(=O)c1c(NC(=O)C2C3C=CC(C3)C2(C)C(=O)O)sc2c1CCCC2 (stereo not given) | -6 | 64* | 50 | 1 | 1
O=C1c2cccc3cc([N+](=O)[O-])cc(c23)C(=O)N1/N=C/c1ccc(O)cc1O | 2 | 1 | 91* | 72* | 2
CN(C(=O)c1ccc(NC(=O)Cc2ccc(NC(=O)C3CCN(C(=O)C4CCCC4)CC3)cc2)cc1)C1CC1 | 0 | 0 | · | · | ·
C=CCN=C(C)C1=C(O)CCC1=O | 2 | 0 | -1 | 10 | 2.9*
CCCCCNc1nc(N2CCCC2)c2c(c1C#N)CCN(C)C2 | 27 | 0 | 59* | 57* | -1
Cc1ccc(-c2c3c([nH]c(=S)c2C#N)CCCC3)o1 | -42 | 11 | 56* | 65* | 1
CCOC(=O)Cc1c(C)nc2c(-c3ccccc3)c(C)[nH]n2c1=O | 4 | 13 | 1 | 11 | 3.0*
SMILES | PABP1 MLLE inh | GRK2 inh | eIF4H inh | PABP FP inh | PERK inhibitor
Cc1ccc(C(=O)N/C(=C/c2ccco2)C(=O)O)cc1 | 15 | 2 | 87* | 120* | 0
CCC(C(=O)Nc1cccc(C(=O)O)c1C)c1ccccc1 (stereo not given) | 16 | 0 | 3 | -12 | 3.5*
Cc1ccc2c3c(cccc13)-c1ccccc1C2=O | 48* | 30 | 90* | 9.9* | 0
COc1cccc(NC(=S)N/N=C2/CCCCc3ccccc32)c1 | 45* | · | 18 | 20 | 0
Cc1ccc(-c2cc(=O)c3ccccc3[nH]2)cc1 | -3 | 0 | -1 | 4 | 0
COc1ccc(Cc2noc(=O)[nH]2)cc1 | -1 | · | · | · | ·
COc1cccc(-c2cnc(C(O)c3cc(C)ccc3C)[nH]2)c1 (stereo not given) | -7 | · | · | · | ·
